The structures appear in SMILES notation. Out of some 1,200 compounds screened, about 10 (0.8%) were called active. Another 4% or so got no clear call; they are omitted. Calls come from the whole dose curve; as a rule, active = well fitted inhibition curve with a large enough effect; inconclusive = small, poorly fitted or top-dose-only effect; inactive = no such curve, though single readings can be large or run the other way. The sample as a whole holds a higher share of actives than the screen did.
% is set by controls: 0 for no effect and ±100 for the full control effect; potency is the fitted concentration of half-maximal effect.

A short description of this assay: qHTS Assay to Find Inhibitors of Chronic Active B-Cell Receptor Signaling: Hit Validation in OCI-Ly3 Assay. Conditions: OCI-Ly3 IkB-luciferase reporter, Chroma-Glo luminescence, 4 h; series mostly up to 46.1 µM; activity change, negative = inhibition: at the top concentration. An excerpt:
Diffuse large B-cell lymphoma (DLBCL) is the most common category of non-Hodgkin lymphoma, with ~20,000 new cases per year in the United States. DLBCL should be regarded as a collection of different neoplasms. Microarray gene expression analysis has defined two principal types of DLBCL, named for their similarity to normal B cell stages or activation states: a germinal center B-cell (GCB) type, and an activated B-cell (ABC) type. In ABC-DLBCL, a constitutive high-level activity of the NF-kappaB family of transcription factors has been observed (1) and NF-kappaB target genes are more highly expressed in ABC primary tumors than in GCB tumors. Functional studies have shown a constitutive high-level activity of the IkappaB (inhibitor of kappa-B) kinase (IKK) complex. […] Further analysis of DLBCL primary tumors for NF-kappaB target gene expression imply that although CARD11 is required for constitutive IKK activity in all ABC-DLBCL lines, mutations in CARD11 may be the root cause of IKK activation only in lines or tumors with such mutations. In other words, CARD11 mutations may explain NF-kappaB activation in only 10% of ABC-DLBCL cases. […] This process has been termed 'chronic active BCR signaling' (CABS). The goal of this screen is to find small-molecule inhibitors of the CABS pathway found in ABC-DLBCL lines using a cell-based assay that measures IkappaBalpa stability, which has already been extensively validated in the OCI-Ly3 line (PubChem AID:445; REF: 4). […] Hits from the primary screen were tested in this selectivity secondary assay. NIH Molecular Libraries Probe Production Network [MLPCN] NIH Chemical Genomics Center [NCGC] MLPCN Grant: R03 DA031086 PI Name: Dr. R. Eric Davis
Cells were seeded in 1536-well plates at 5000 cells/3ul in IMDM medium containing 0.5% FBS, w/o phenol red, L-glutamine, 25 mM HEPES, 3 mg/ml sodium bicarbonate. After centrifugation for 1 min. at 1000 rpm, 23 nl of compounds or DMSO were delivered to each well using a pin tool. Then 1ul 80ng/ml doxycycline was dispensed into white solid 1536-well plates and the plates were incubated at 37C/5% C02 in a cell incubator for 4 hrs. Then 4 ul Chroma-Glo luminescent substrate mix (Promega) was added to each well. The plate was incubated at R.T. for 10-15 min. The plates were measured on a ViewLux plate reader for green luminescence (540/20 nm filter) and red luminescence (618/8 nm filter). The green and red luminescent signals were corrected for red and green luminescence filter overlap using previously determined filter calibration constants (determined using the procedure outlined in the Promega Technical Manual). The %Activity was determined from the ratio of corrected green/red luminescent values. Green luminescent and ratio %Activity was determined by normalizing to the difference in signal between basal cells (0% Activity) and cells incubated with 10 uM of the proteasome inhibitor MG-132 (100% Activity). Red luminescent %Activity was normalized to the difference between red luminesence in basal cells (0%Activity) and zero luminescence (-100% Activity). Concentration-response curves were fitted to the signals arising from the green luminescence (I-kappa-B-alpha-luciferase fusion; IkB-luc) and the red luminescence (unfused luciferase; luc) as well as the calculated ratio. The concentration-effect curves were then classified based on curve quality (r2), response magnitude and degree of measured activity. Compounds were then categorized based on their concentration-response curves for all three datasets (Ikb-luc, luc and ratio).
A general note: Quantitative high-throughput screening tests each substance at several concentrations.
`CC1C(=O)N2CCCc3cc(NC(=O)c4ccccc4Br)cc1c32` (stereo not given): the “activity change, negative = inhibition” value was -10.2% (inactive). As to `COc1cc(C2Nc3ccccc3C(=O)N2c2ccc(Cl)cc2)c(Cl)cc1OCC(=O)O` (stereo not given), the “activity change, negative = inhibition” value is 0.262% (inactive). Regarding `CC1=Nc2ccccc2/C1=C\c1sc(Nc2ccc(C)cc2)nc1O`, the “activity change, negative = inhibition” value is -20.5% (inactive). Still for that read-out and setting: to `COc1ccc(CCNc2oc(-c3ccc(OC)c(OC)c3)nc2P(=O)(OC)OC)cc1OC` belongs 0.113% (inactive); to `COc1ccc(C(=O)/C=C/c2ccc(O)cc2)c2c1CC(O)C(C)(C)O2` (stereo not given), -0.966% (inactive). On the same count and under the same terms, to `NNC(=O)c1[nH]c2ccccc2c1-c1ccccc1` belongs -4.38% (inactive); to `Cc1ccc2nc(NC(=O)c3ccccn3)sc2c1`, 14.4% (inactive). In the case of `Cc1ccc(NS(=O)(=O)c2cc(-c3n[nH]c(=O)c4ccccc34)ccc2C)cc1`, the “activity change, negative = inhibition” value is -3.87% (inactive).

Take `CC1=CC(C)(C)N2C(=O)C(=O)c3cc(OC(=O)c4ccco4)cc1c32`: the “activity change, negative = inhibition” value is -12.4% (inactive). Take `Cc1cccc(C)c1NS(=O)(=O)c1ccc(-c2cnc(C3CC3)o2)cc1`: the “activity change, negative = inhibition” value was -5.58% (inactive). Consider `CCOc1cc(CNc2ccc3c(c2)OCCO3)cc(Br)c1OCC`, for which the “activity change, negative = inhibition” value was -7.23% (inactive).

For the molecule `Cc1ccc(NC(=S)NNC(=S)Nc2ccc(C)cc2C)cc1`, the “activity change, negative = inhibition” value was -5.8% (inactive).

For the molecule `COc1ccc(CCNC(=O)Cn2c(=O)cnc3ccccc32)cc1`, the “activity change, negative = inhibition” value is -0.695% (inactive).

Consider `COc1ccc(-c2noc(CSc3nc(N)c(-c4ccccc4)c(=O)[nH]3)n2)cc1OC`, for which the “activity change, negative = inhibition” value is -0.927% (inactive). On the same count and under the same terms, next, `O=C(N/N=C/c1cccs1)c1cc(-c2ccncc2)nc2ccccc12`: -3.1% (inactive). Turning to `CCO[C@H]1OC(C(=O)NCc2nc3ccccc3[nH]2)=C[C@@H](C2CC2)[C@@H]1CCCO`, the “activity change, negative = inhibition” value is -0.732% (inactive). In the case of `C=CCn1c(SCC(=O)NCCO)nc2sc(C)c(C)c2c1=O`, the “activity change, negative = inhibition” value is -0.853% (inactive).

As to `Cc1onc(-c2ccccc2)c1-c1nc2cc(Cl)ccc2c(=O)o1`, the “activity change, negative = inhibition” value is -14.1% (inactive). The same measure, in the same setting: next, `Cc1ccc(/C=C/C(=O)c2nc3ccccc3[nH]2)cc1`: -4.37% (inactive); `Cc1ccc(/C=N/NC(=O)c2n[nH]c3c2CCCC3)cc1`: -1.46% (inactive). Consider `NC(=S)N/N=C1\CC(c2ccc3c(c2)OCCCO3)Oc2ccc(F)cc21` (stereo not given), for which the “activity change, negative = inhibition” value was -4.5% (inactive). On to `Cc1c(C(=O)OCC(C)C)[nH]c2c1C(=O)CC(c1cccs1)C2` (stereo not given), for which the “activity change, negative = inhibition” value was -0.184% (inactive). For the molecule `C#CCOc1ccc(C2C3=C(COC3=O)Nc3cc4c(cc32)OCO4)cc1OC` (stereo not given), the “activity change, negative = inhibition” value was -3.1% (inactive). The same measure, in the same setting: next, `CCOc1ccc2c(c1)C(C)=CC(C)(C)N2S(=O)(=O)c1ccc(NC(C)=O)cc1`: -3.37% (inactive); `Cc1noc(C)c1CSc1nc2[nH]ncc2c(=O)n1-c1ccccc1`: -5.84% (inactive). On to `CCOC(=O)c1c(C)oc2c1cc(NS(=O)(=O)c1ccc(C(=O)O)cc1)c1ccccc12`, for which the “activity change, negative = inhibition” value was -5.36% (inactive).

Turning to `COc1ccccc1C(=O)Nc1ccccc1SC(=O)c1ccccc1OC`, the “activity change, negative = inhibition” value was -25.4% (inactive). Consider `Cc1cccc(N(C)S(=O)(=O)c2ccc(-c3cnc(C4CC4)o3)cc2)c1`, for which the “activity change, negative = inhibition” value was -6.59% (inactive). Regarding `Nc1ccc(C(=O)n2c3ccccc3c3ccccc32)cc1`, the “activity change, negative = inhibition” value is -4.18% (inactive). Consider `C[C@]12C=CC(=O)C=C1CC[C@@H]1[C@@H]2[C@@H](O)C[C@@]2(C)[C@H]1CC[C@]2(O)C(=O)COC(=O)CCC(=O)O`, for which the “activity change, negative = inhibition” value is -1.59% (inactive).

`CC(=O)Nc1cc(N=Cc2ccc(O)cc2O)c(Cl)cc1Cl`: the Potency was 14.6 µM (active). With `O=C(Nc1ccc(N2CCCC2)cc1)c1cc(Cl)ccc1Cl`, the “activity change, negative = inhibition” value is -1.28% (inactive). On the same count and under the same terms, next, `O=C(O)c1ccc(CSc2nnc(-c3ccco3)o2)cc1`: -0.305% (inactive).

As to `COc1ccc2c(c1)sc1nc(-c3ccccc3)cn12`, the “activity change, negative = inhibition” value was 16.8% (inactive).

As for `Cc1[nH]n(C(N)=S)c(=O)c1N=Nc1cccc(Cl)c1`, the Potency is 20.6 µM (active).

`O=C(O)CCCN1C(=O)/C(=C\c2ccccc2OCc2ccccc2)SC1=S`: the “activity change, negative = inhibition” value was -3.44% (inactive). The same measure, in the same setting: to `CCOC(=O)c1c(C)sc2c1N(C(C)=O)c1cc(Cl)ccc1S2` belongs -1.47% (inactive); to `CCCCC[C@H](O)/C=C/[C@@H]1[C@@H](C/C=C\CCCC(=O)O)[C@@H](O)C[C@H]1O`, -0.871% (inactive); to `Cc1ccc2[nH]c(-c3cccc(F)c3)cc(=O)c2c1`, -3.54% (inactive). Turning to `COc1ccc(C(C)=O)cc1COC(=O)c1ccc(N)c([N+](=O)[O-])c1`, the “activity change, negative = inhibition” value is -0.216% (inactive).

On to `Cc1nnc(C)n1/N=C/c1cc2ccccc2nc1Cl`, for which the “activity change, negative = inhibition” value was -2.19% (inactive). `COc1cccc(-c2nnc(Nc3nc4c(F)cccc4s3)o2)c1`: the “activity change, negative = inhibition” value is 37.5% (inactive). Take `COc1c(Br)cc(Br)cc1/C=N/NC(=O)c1cccnc1`: the “activity change, negative = inhibition” value is -0.0712% (inactive). For `CCOc1ccc(C(=O)NC(=S)Nc2cccc(S(=O)(=O)NC3=NCCC3)c2)cc1`, the “activity change, negative = inhibition” value is -4.42% (inactive).

As to `COCCN(Cc1cc2cc(C)cc(C)c2nc1Cl)C(=O)Nc1ccccc1`, the “activity change, negative = inhibition” value was -1.1% (inactive). In the case of `Cc1nn(-c2ccccc2)c(C)c1/C=N/NC(=O)c1cc(-c2cccs2)[nH]n1`, the Potency was 18.4 µM (active).

As for `COc1ccccc1NC(=O)Cn1nnc(C(=O)NCc2cccs2)c1N`, the “activity change, negative = inhibition” value was -0.743% (inactive).

`Cc1ccc(OC/C(=N\O)C(C)(C)C)c([N+](=O)[O-])c1`: the “activity change, negative = inhibition” value is -0.43% (inactive).

Turning to `Cc1nnc2sc(-c3csc4c3CCCC4)nn12`, the “activity change, negative = inhibition” value was -0.641% (inactive). As to `CSc1nc(SCC(=O)NCc2ccco2)c2c3c(sc2n1)COC(C)(C)C3`, the “activity change, negative = inhibition” value was -2.6% (inactive). Turning to `COc1cc(/C=C/c2ccc3cccc(O)c3n2)c(Br)cc1O`, the “activity change, negative = inhibition” value was 31% (inactive). For `Cc1cccc(OCCN2C(=O)C(=O)c3cc(C)ccc32)c1`, the “activity change, negative = inhibition” value was -1.66% (inactive). `CCN1C(=O)c2cccc3c(NC(=O)c4ccc(OC)c(OC)c4)ccc1c23`: the “activity change, negative = inhibition” value was -6.01% (inactive). In the case of `O=c1cc(-c2cccc(F)c2)[nH]c2ccccc12`, the “activity change, negative = inhibition” value was -3.48% (inactive). On the same count and under the same terms, to `Fc1ccc(/C=N/NC2=Nc3cccc4cccc2c34)cc1` belongs -1.29% (inactive); to `C=C1C(O)[C@@H]2O[C@]3(CC[C@H](/C=C/C(C)[C@@H]4CC(C)=CC5(O[C@H](C[C@@](C)(O)CO)CCC5O)O4)O3)CC[C@H]2O[C@@H]1C(O)CC(C)[C@H]1OC2(CCCCO2)CCC1C` (stereo not given in full), -6.02% (inactive). In the case of `Oc1cccc(/C=N/Nc2ccc(Cl)nn2)c1O`, the Potency is 20.6 µM (active). On to `COC(=O)C1C(O)=C(C=Nc2cccc3ccccc23)C(=O)CC1(C)C` (stereo not given), for which the “activity change, negative = inhibition” value was -0.573% (inactive). As for `O=C(/C=C/c1cccc(Cl)c1)c1nc2ccccc2[nH]1`, the “activity change, negative = inhibition” value was 0.678% (inactive). `COc1ccccc1NC(=O)N1CCC(c2nc3cc(C)c(C)cc3[nH]2)CC1`: the “activity change, negative = inhibition” value is -3.12% (inactive). Same read-out and setting: to `COc1ccc(COC(=O)C2=C(C)NC(=O)NC2c2cc(Br)c(O)c(OC)c2)cc1` (stereo not given) belongs 0.378% (inactive); to `COC(=O)c1cc(C(=O)N2CCN(c3cccc(Cl)c3)CC2)cc([N+](=O)[O-])c1`, -3.03% (inactive); to `O=C(c1ccc(Cl)cc1)c1cc([N+](=O)[O-])ccc1N1CCOCC1`, -4.74% (inactive). Take `Cc1noc(C)c1COc1ccc(CC(=O)NCc2ccccc2)cc1`: the “activity change, negative = inhibition” value was -1.46% (inactive). As for `c1ccc(-c2cc(-c3nnc4n3N=C(c3ccc5ccccc5c3)CS4)[nH]n2)cc1`, the “activity change, negative = inhibition” value was -4.31% (inactive).

The record behind these values is PubChem BioAssay AID651567 (National Center for Advancing Translational Sciences (NCATS), 2012).
